Shiga inhibitor: A qHTS for Small Molecule Inhibitors of Shiga Toxin; inhibition, % at 38.7 µM; Vero cells, Shiga toxin protein synthesis inhibition reporter; AID 2315, 2010; actives 9.2% (n = 290,000); in the data active means inhibition mostly above about 28%, no sharp cut-off; inactive means mostly below about 43%; further: 0% is about no effect
Giardia FBPA inh: qHTS Assay for Inhibitors of Fructose-1,6-bisphosphate Aldolase from Giardia Lamblia | purified Giardia FBPA | actives 0.71% (n = 290,000) | A8B2U2 | Potency, µM (doses to about 59.6 µM), inactives show at the highest dose activity, negative = inhibition, actives largely listed as inhibitors; further: potency means the concentration at half of the fitted maximal effect; on the % scale 0 is the no-effect control and ±100 the full control effect; nearly all actives have a fitted effect of over 55% in size
Target sequence (A8B2U2 whole entry, looked up): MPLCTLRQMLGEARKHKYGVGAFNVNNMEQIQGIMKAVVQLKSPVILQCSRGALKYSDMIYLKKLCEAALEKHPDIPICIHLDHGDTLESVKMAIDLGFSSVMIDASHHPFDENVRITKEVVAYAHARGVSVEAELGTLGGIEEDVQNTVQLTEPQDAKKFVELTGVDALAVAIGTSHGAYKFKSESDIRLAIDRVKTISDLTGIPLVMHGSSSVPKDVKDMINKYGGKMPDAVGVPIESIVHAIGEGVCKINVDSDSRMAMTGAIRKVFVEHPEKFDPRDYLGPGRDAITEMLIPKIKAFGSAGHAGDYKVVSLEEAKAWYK
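40 nM FBPA preincubated 10 min at RT with compound (up to 57.5 uM final), then substrate plus GAPDH/TPI/NAD/arsenate coupling and diaphorase/resazurin added. Fluorescence read after 20 min at RT, 525/598 nm.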
TbPYK inhibitor: qHTS of Trypanosoma Brucei Inhibitors; pyruvate kinase (Trypanosoma brucei), Q57TT1; actives 0.12% (n = 410,000); Potency, µM (doses to about 76.8 µM), for inactives: at the highest dose activity, negative = inhibition, hits mostly inhibitors; TbPYK enzyme, Kinase-Glo Plus ATP luminescence, 45 min; AID 624173, 2012; further: potency means the concentration at half of the fitted maximal effect; on the % scale 0 is the no-effect control and ±100 the full control effect; nearly all actives have a fitted effect of over 50% in size
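Luminescent Kinase-Glo Plus end-point after 45 min room-temperature reaction of T. brucei pyruvate kinase started with 130 uM ADP (final). Buffer TEA 50 mM pH 7.2 with KCl, MgCl2, BSA, Tween-20; titration-based qHTS with fitted concentration-effect curves.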
CHX counter: Cycloheximide Counterscreen for Small Molecule Inhibitors of Shiga Toxin | cell reporter, cycloheximide protein synthesis inhibition counterscreen | max response, % | actives 12% (n = 300,000); in the data active means max response mostly above about 13%, no sharp cut-off; inactive means mostly below about 14%; further: read at 38.3 µM for the half of the compounds with a filed dose; 0% is about no effect
Sm TGR inh: qHTS Assay for the Inhibitors of Schistosoma Mansoni Peroxiredoxins | AID 485364, 2010 | purified TGR, DTNB reduction, TNB absorbance 405 nm | actives 3% (n = 360,000) | Potency, µM (highest dose often 114 µM), without a hit: at the top dose activity change, negative = inhibition, actives largely listed as inhibitors | Schistosoma mansoni thioredoxin glutathione reductase (TGR), Q962Y6; further: potency means the concentration at half of the fitted maximal effect; on the % scale 0 is the no-effect control and ±100 the full control effect; nearly all actives have a fitted effect of over 60% in size
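Kinetic colorimetric format: TGR-catalysed, NADPH-driven DTNB reduction monitored via TNB absorbance. Enzyme dispensed at 20 nM; compound exposure 15 min at room temperature before reaction start.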
LmPK inhibitor: qHTS Assay for Inhibitors of Leishmania Mexicana Pyruvate Kinase (LmPK) | purified LmPK, Kinase-Glo ATP luminescence, 1 h | Potency, µM (titrated, usually from 57.5 µM), for the others: at the highest dose activity change, negative = inhibition, actives largely listed as inhibitors | actives 0.37% (n = 290,000) | AID 1721, 2009; further: potency means the concentration at half of the fitted maximal effect; on the % scale 0 is the no-effect control and ±100 the full control effect
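qHTS format; LmPK 0.1 nM; substrates PEP 0.5 mM and ADP 0.1 mM. One-hour room-temperature incubation, then coupled luciferase luminescence; 0.5 nM enzyme wells mark activation.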
Active calls of the source: *; ? = inconclusive; . = no result shown; + = active, no number; [ ] = another dose, or the depositor's remark. Shown is part of a subset that was picked to be rich in hits. Unless noted, the call rests on the fitted dose curve; in most records, active means well fitted curve in the direction sought with a large enough effect; inconclusive means small, poorly fitted or top-dose-only effect, or another doubt; inactive means no such curve, though single readings can be large; an effect the other way counts as inactive or inconclusive.

SMILES	Shiga inhibitor	Giardia FBPA inh	TbPYK inhibitor	CHX counter	Sm TGR inh	LmPK inhibitor
Fc1ccccc1/C=N/Nc1ncnc2nc[nH]c12	138.6*	0.4%	-7.6%	48.9*	?	-11.1%
O=C(c1ccc2ccccc2n1)N1CCN(c2ccccn2)CC1	-3.3	12.8%	1.0%	-3.9	-11.1%	-7.3%
O=C(Nc1nccs1)c1cnccn1	24.2	-19.9%	4.3%	2.5	-0.4%	2.1%
CCN(CC)C(=O)c1ccc2c(c1)C1C=CCC1C(C(=O)O)N2 (configuration not stated)	-5.7	?	?	-4.9	0.447µM*	-28.3%
O=C(C[C@H]1C[C@@H]2c3cc(NC(=O)c4ccc5c(c4)OCO5)ccc3O[C@@H]2[C@H](CO)O1)NCc1cc(F)ccc1F	.	.	4.2%	.	.	.
CCCCn1c(N)c(N(CC(C)C)C(=O)Cc2ccc(S(=O)(=O)N3CCOCC3)s2)c(=O)[nH]c1=O	.	.	-10.1%	.	.	.
COc1ccc(-c2nc(CS(=O)CC(=O)NC3CCCc4ccccc43)c(C)o2)cc1OC (configuration not stated)	-16.4	-6.4%	-1.8%	-7.1	20µM*	8.3%
Cc1c(C(=O)NCCc2ccc3c(c2)OCCO3)oc2ccccc12	6.6	2.4%	.	1.2	-8.6%	1.3%
COc1ccc(OC)c(CNC(=O)C2CCN(S(=O)(=O)N3CCCC3)CC2)c1	-14.6	8.2%	0.6%	0.9	79.4µM*	3.3%
COc1ccc(C2=Nc3ccccc3OC2)cc1	98.9*	-21.9%	-18.9%	46.1*	0.0%	-2.8%
CC(=O)c1ccc(NC(=O)NCc2ccc(F)cc2)cc1	6.2	5.3%	-9.6%	14.0*	2.6%	0.2%
CC1(C(=O)NCc2ccc(C(F)(F)F)cc2)CCN1Cc1ccc(-c2ccccc2)o1 (configuration not stated)	.	.	0.9%	.	.	.
CC(C)(C)NC(=O)C(c1ccncc1)N(C(=O)Cn1nnc(-c2ccc(F)cc2)n1)c1ccccc1F (configuration not stated)	37.7	0.2%	0.1%	20.6*	11.3%	-4.8%
COc1ccc2nc(NCc3ccccc3)[nH]c2c1	86.3	1.2%	-7.0%	23.6*	-0.2%	0.5%
COc1cccc(N2CCN(C(=O)CCS(=O)(=O)c3ccc4c(c3)oc(=O)n4C)CC2)c1	5.0	.	-1.5%	-4.0	25.1µM*	-1.4%
O=C(CCS(=O)(=O)c1ccc(Br)cc1)Nc1ccc2c(c1)OCO2	36.0	-25.0%	-6.9%	14.8*	39.8µM*	4.0%
Cc1ccc(OCC(=O)O/N=C(\N)c2ccccn2)cc1	80.3*	-21.6%	2.1%	50.4*	10.2%	-17.5%
Cc1nnc(SCC(=O)Nc2cccnc2Cl)s1	.	.	-3.8%	.	-5.9%	.
O=S(=O)(c1ccccc1)c1nc(-c2ccco2)oc1NCCCn1ccnc1	13.4	-26.6%	-11.9%	-1.4	39.8µM*	1.7%
COc1cccc(CNc2nc3ccccc3n2C)c1O	.	-8.2%	-5.5%	35.4*	-0.9%	1.4%
CN(C)Cc1ccccc1-c1cc(NCc2cccs2)ncn1	.	7.5%	.	.	.	.
COc1cccc(CN(C)C(=O)C2CCC(=O)N(Cc3cccc(F)c3)C2)c1 (configuration not stated)	-24.2	.	2.0%	1.1	0.0%	-9.3%
O=C(O)CCC(=O)Nc1ccc(/C=C/C(=O)C2CC2)cc1	43.2	4.2%	-0.9%	29.4*	15.1%	2.2%
CSc1ccc(CN(C)CC(=O)NCc2ccccc2)cc1	-14.6	7.7%	-1.0%	6.8	5.8%	2.0%
COCCCNC(=S)Nc1ccc(C)cc1[N+](=O)[O-]	55.0*	0.8%	2.8%	19.7*	44.7µM*	-3.0%
SMILES	Shiga inhibitor	Giardia FBPA inh	TbPYK inhibitor	CHX counter	Sm TGR inh	LmPK inhibitor
CCCC(=O)N(Cc1cc(=O)[nH]c2ccccc12)c1ccc(OC)cc1	4.0	-3.3%	-11.5%	-3.6	-0.9%	-2.3%
COCC(=O)N(Cc1cc2cc(OC)ccc2[nH]c1=O)c1ccccc1	33.8	-16.2%	-3.2%	16.4*	-5.6%	7.7%
O=C(Cc1ccccc1F)Nc1nc2ccccc2[nH]1	41.5	-2.6%	3.2%	24.1*	.	0.8%
O=C(Nc1ccc(Cl)c(Cl)c1)Nc1ccc(Br)cc1F	13.0	-6.0%	-19.2%	10.2	0.4%	-0.3%
CC(=O)OCc1cnc(C)c2oc(=O)c(C(=O)Nc3ccc(F)cc3C)cc12	.	.	-0.8%	.	-1.3%	.
O=C(c1nc2ccccc2s1)N1CCN(c2ccccn2)CC1	28.7*	2.1%	33.1%	20.7*	2.0%	-4.2%
COc1cc(/C=C2\C=CC(=O)O2)cc(OC)c1	19.4	5.2%	2.6%	18.1*	-9.5%	-4.0%
O=C(NCc1ccc(F)cc1)Nc1ccccc1	79.1*	-0.6%	6.1%	37.3*	-1.6%	8.0%
O=C(CN1CCOCC1)N/N=C/c1cccc2ccccc12	-5.6	-3.9%	-2.6%	-2.9	?	2.9%
CC[C@@H]1Cn2c(c3nc(-c4ccccc4)nc-3n(C)c2=O)N1	.	-21.2%	.	.	.	.
FC(F)(F)c1cc(CO[C@H]2CCCN[C@H]2c2ccccc2)cc(C(F)(F)F)c1	.	-10.9%	.	.	.	.
O=C(c1cccs1)n1nc(-c2ccco2)nc1SCc1ccccc1	41.0*	-7.1%	5.4%	25.8*	-12.3%	0.8%
Cc1ccc(NC(=O)c2ccc(NCc3ccc(F)cc3)nc2)cc1	-3.0	7.1%	1.1%	-3.3	-4.2%	2.9%
O=C(NNc1ccccc1)NC(Cc1ccccc1)C(=O)O (configuration not stated)	.	.	3.7%	.	.	.
O=C1CC(NS(=O)(=O)c2ccc3ccccc3c2)CN1c1ccccc1 (configuration not stated)	.	.	5.7%	.	6.0%	.
CCOC(=O)/C(=N\Nc1ncnc2ccccc12)c1ccc(C)cc1	23.0	4.4%	0.0%	18.0*	-3.7%	-10.7%
COc1cc2[nH]c(=O)n(CCCC(=O)NCc3ccccc3Cl)c(=O)c2cc1OC	.	.	-6.2%	.	-1.0%	.
COc1ccc(S(=O)(=O)NCC2CCCN(C(=O)CCC(F)(F)F)C2)cc1 (configuration not stated)	-8.2	0.4%	-4.3%	-1.0	-23.3%	-11.1%
CCOC(=O)c1c(S(=O)(=O)N2CCCC(C(=O)N3CCN(c4ccc(F)cc4)CC3)C2)c(C)n(C)c1C (configuration not stated)	.	.	2.2%	.	-0.7%	.
COc1cc(/C=N/NC(=O)c2cc3ccccc3cc2O)ccc1OCCN1CCCCC1	+	?	-17.4%	42.5*	-12.6%	1.7%
CCNC(=O)C1(C)CCCN(C(=O)c2nc3ccccc3s2)C1 (configuration not stated)	.	.	-3.5%	.	.	.
CCOc1ccc(-c2cn(-c3ccc(OC)cc3)c(SC)n2)cc1	113.3*	-4.5%	2.0%	68.4*	6.1%	-5.1%

Source: PubChem
